# Screening data: PubChem, National Center for Advancing Translational Sciences (NCATS)
# HT1080-NT tox = kills 2HG-producing HT-1080-NT fibrosarcoma cells | HT-1080-NT fibrosarcoma viability, CellTiter-Glo ATP luminescence, 48 h | Potency, µM (top dose mostly 46.1 µM), for inactives: top-dose activity, negative = less viability, actives largely listed as cytotoxic | hit rate 1.6% among 360,000;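 note: NT is the 2HG producing partner of a matched IDH1 knockdown line; potency is the fitted concentration of half-maximal effect; 0% = DMSO-treated cells and -100% = media-only wells without cells; nearly all actives have a fitted effect of over 55% in size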
#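 HT-1080-NT; 750 cells/well; 5% FBS RPMI; 48 h compound, 37 degrees C; CellTiter-Glo luminescence; curve fitting and curve-class assignment.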
# uPA surface inh = blocks generation of uPA at the cell surface. cell surface uPA generation assay, qHTS. Potency, µM (doses to about 38.3 µM), for inactives: at the top dose activity change, negative = inhibition, most hits filed as inhibitors. hit rate 0.31% among 330,000; active = well fitted inhibition curve with a large enough effect; inconclusive = small, poorly fitted or top-dose-only effect; inactive = no such curve, though single readings can be large or run the other way; tested in mouse RAW 264.7 cells; note: potency is the fitted concentration of half-maximal effect; nearly all actives have a fitted effect of over 55% in size
# HT1080 IDH1KD tx = HT-1080 IDH1 knockdown cell toxicity (counter line); HT-1080 IDH1 knockdown viability, ATP luminescence, 48 h; AID 686971; hit rate 2% among 360,000; Potency, µM (top dose mostly 46.1 µM), inactives show at the highest dose activity, negative = toxicity, actives largely listed as cytotoxic;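 note: potency is the fitted concentration of half-maximal effect; 0% = DMSO wells and -100% = cell-free medium wells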
#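 In this qHTS, HT-1080 cells depleted of IDH1 are exposed for 48 h at 37 °C to compound titrations. Toxicity is scored from CellTiter-Glo luminescence, with DMSO as full viability and medium alone as none.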
# DT40 TDP1 no CPT = qHTS for Inhibitors of human tyrosyl-DNA phosphodiesterase 1 (TDP1): qHTS in cells in absence of CPT; DT40 Tdp1-/- hTDP1 cells, no CPT, ATP luminescence, 48 h; Potency, µM (top dose mostly 46.2 µM), for inactives: at the top dose activity change, negative = growth inhibition, usual class: inhibitors; hit rate 15% among 420,000; note: potency is the fitted concentration of half-maximal effect; nearly all actives have a fitted effect of over 55% in size
#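 Growth of hTDP1-complemented DT40 Tdp1-knockout cells is measured by ATP luminescence after at least 48 hr compound exposure at 37 °C, with DMSO substituting for the 20 nM CPT used in the parallel screen.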
# IL-1B inflam inh = inhibitors of inflammasome signaling (IL-1 beta secretion) | THP-1 LPS/ATP IL-1B secretion, AlphaLISA, 16 h; active compounds read low | activity change, % at 57.5 µM | hit rate 4.7% among 360,000; in the data active = activity change below about -50%; inconclusive = mostly about -30% to -49%
#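 Secreted IL-1B measured by AlphaLISA bead assay after 16 h compound exposure of THP-1 cells; compounds (final up to 57.5 uM) added 1 h before LPS (250 ng/mL) and ATP (1.25 mM) stimulation; lower signal means less secretion.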
# TDP1 cell CPT = growth inhibition of DT40 Tdp1-/-;hTDP1 cells with camptothecin (screen for TDP1 inhibitors); chicken DT40 Tdp1-/-;hTDP1 cells + 20 nM CPT, ATP luminescence, 48 h; Potency, µM (highest dose often 46.2 µM), inactives show at the highest dose activity change, negative = growth inhibition, most hits filed as inhibitors; hit rate 12% among 420,000; note: potency is the fitted concentration of half-maximal effect; nearly all actives have a fitted effect of over 55% in size
#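 Cell growth measured by CellTiter-Glo luminescence after a minimum 48 h, 37 C compound exposure with 20 nM CPT in Tdp1-knockout DT40 cells stably expressing hTDP1, seeded 400/well; qHTS titration format.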
# Starred values were filed as active, the others as inactive; u = inconclusive; x = no result shown; + = active, no number; ! = repeats disagree; [ ] = another dose, or the depositor's remark. The list is not random: actives were taken first. Their share in the collection is about 19%. Unless noted, calls come from the whole dose curve; as a rule, active = well fitted curve in the direction sought with a large enough effect; inconclusive = small, poorly fitted or top-dose-only effect, or another doubt; inactive = no such curve, though single readings can be large; an effect the other way counts as inactive or inconclusive. Unless noted, % is set by controls: 0 for no effect and ±100 for the full control effect.
SMILES,HT1080-NT tox,uPA surface inh,HT1080 IDH1KD tx,DT40 TDP1 no CPT,IL-1B inflam inh,TDP1 cell CPT
COC(=O)[C@H](CC(C)C)N(Cc1ccccc1)S(=O)(=O)N(Cc1ccccc1)[C@@H](CC(C)C)C(=O)OC,-1.0%,-4.4%,-2.6%,11.6µM*,6.8,20.6µM*
CC(C)(C)NC(=O)CCCCCCCC(=O)NC(C)(C)C,0.3%,2.4%,-0.5%,-4.9%,4.4,-3.4%
Cc1cccc(C)c1NC(=O)c1ccc2sc([C@H]3C[C@H](O)[C@@H](CO)O3)nc2c1,1.1%,x,0.0%,-5.7%,9.8,u
O=C(NCCc1cccs1)Nc1nnc([C@H]2C[C@H](O)[C@@H](CO)O2)s1,-2.8%,x,3.5%,-0.8%,17.6,-11.5%
COc1ccccc1CNC(=O)Cn1c(=O)ccc2cc(S(=O)(=O)N3CCC(C)CC3)ccc21,x,x,x,u,x,23.1µM*
CC1Sc2ccc(S(=O)(=O)NCCc3ccc(Cl)cc3)cc2NC1=O (centres undefined),8.1%,13.4%,0.0%,u,19.3,-24.3%
CCC(C)(C)n1nnnc1C(c1cc(OC)c(OC)c(OC)c1)N1CCN(c2ccccc2)CC1 (centres undefined),5.9%,0.2%,10.9%,-21.8%,-3.1,-8.8%
O=C(NCc1ccccc1Cl)c1ccc2sc([C@H]3C[C@H](O)[C@@H](CO)O3)nc2c1,-1.7%,x,5.4%,u,-14.9,u
OC[C@@H]1CN(Cc2ccc3c(c2)OCO3)C[C@H](n2cnc3c(N4CCCC4)ncnc32)O1,4.3%,x,17.7%,u,-18.8,u
Cc1nn2c(-c3ccccc3)nnc2c2ccccc12,-7.1%,-2.4%,-16.0%,-15.5%,-8.6,-13.2%
COc1cc(C2CC(=O)Nc3c2c(=O)[nH]c2ncnn32)ccc1O (centres undefined),x,x,x,-15.1%,x,-1.3%
O=C(O)CCCC(=O)N1CCN(c2cccc(Cl)c2)CC1,-3.1%,4.4%,8.0%,2.7%,4.3,-2.5%
CCNC(=S)Nc1ccc2c(c1)c(=O)n(C)n2-c1ccc(C(C)(C)C)cc1,-27.3%,x,u,u,6.7,25.9µM*
Cc1[nH]c2ccc(C(=O)Nc3ccncc3)cc2c1C,-3.3%,8.4%,-3.3%,11.6µM*,-15.7,13µM*
COc1ccc2c(CNCc3cccs3)c(C(=O)O)n(Cc3ccccc3C)c2c1,x,x,x,2.91µM*,x,u
CCC1CN(C(=O)N2CCC(C(=O)Nc3cc(C)ccc3C)CC2)c2ccccc2O1 (centres undefined),x,x,x,13µM*,x,13µM*
Cc1cc2cc(C(c3nnnn3C3CCCC3)N(Cc3cccnc3)Cc3ccco3)c(=O)[nH]c2cc1C (centres undefined),u,x,10µM*,u,u,u
CCOC(=O)[C@@H]1[C@H]2COc3ccc(Br)cc3[C@@H]2N2C(=O)N(c3ccc(C(F)(F)F)cc3)C(=O)[C@]12C,-3.9%,5.7%,6.1%,16.4µM*,-9.2,u
COc1ccccc1NC(=O)C1=C(C)Nc2nc(SCc3ccccc3)nn2C1c1cccc(O)c1 (centres undefined),x,x,x,23.1µM*,x,u
O=C(NCc1ccc(F)cc1)c1cc(-c2ccco2)on1,0.5%[9.24 µM],x,3.4%,-13.9%,0.0,-18.8%
Cc1nc2ccc(C(=O)N(C)Cc3ccco3)cn2c1N(C)CC1CCCCC1,4.1%,x,u,13µM*,-9.3,18.4µM*
COc1c(C=O)c2c(c(OC)c1OC)-c1ccc(OC)c(=O)cc1C(NC(C)=O)CC2 (centres undefined),0.0052µM*,-11.8%,u,0.0146µM*,0.0,0.0082µM*
COc1ccc(NC(=O)Nc2cccs2)cc1Cl,-3.7%,-28.8%,-2.5%,23.1µM*,-52.4*,u
OC[C@@H]1CN(Cc2cccnc2)C[C@H](n2cnc3c(NC4CCCC4)ncnc32)O1,u,x,6.2%,-13.6%,-6.2,-11.7%
C[C@H](CO)N1C[C@H](C)[C@@H](CN(C)Cc2cccc(F)c2)Oc2cc(-c3cccc(C#N)c3)ccc2S1(=O)=O,-13.0%,x,-2.1%,23.1µM*,u,u
SMILES,HT1080-NT tox,uPA surface inh,HT1080 IDH1KD tx,DT40 TDP1 no CPT,IL-1B inflam inh,TDP1 cell CPT
CCOC(=O)C1CCCN(C(=O)c2ccc(Cl)c(S(=O)(=O)N3CCc4ccccc43)c2)C1 (centres undefined),-5.6%,-6.4%,-18.9%,13µM*,45.2,u
Cc1cc(C)n(-c2ccc(C(=O)N3CCN(S(=O)(=O)c4ccc(Br)cc4Cl)CC3)cc2)n1,-24.3%,x,-22.6%,16.4µM*,u,23.1µM*
CC(C)Nc1ccc(-c2nc(-c3ccccn3)no2)cc1[N+](=O)[O-],x,x,x,-0.6%,x,-3.8%
COc1ccc(-c2nnc(C3CCN(S(=O)(=O)c4ccccc4)CC3)o2)cc1,-11.3%,13.8%,-5.5%,u,-7.1,u
CCCC(C)C(=O)Nc1nc(C)c(-c2csc(Nc3cc(OC)ccc3OC)n2)s1 (centres undefined),-16.6%,0.7%,-25.2%,6.51µM*,-2.8,4.61µM*
O=C(NC1CCCc2ccccc21)c1n[nH]c(=O)c2ccccc12 (centres undefined),u,-6.0%,9.2µM*,6.51µM*,-7.6,u
O=C1N/C(=N\N=C\c2cccs2)SC1Cc1ccc(Cl)cc1 (centres undefined),18.4µM*,5.1%,23.1µM*,u,16.0,u
CC(=O)C(C)n1c(CN(C)Cc2ccccc2)nc2c1c(=O)n(C)c(=O)n2C (centres undefined),-4.9%,-9.5%,-8.0%,8.2µM*,8.8,8.2µM*
O=C(Nc1ccc(Oc2cccnc2)cc1)C1CCN(Cc2ccccc2F)CC1,1.6%,-7.6%,-1.4%,u,-9.9,u
COc1cccc(CN2CC(C(=O)NCc3cccc(N4CCCC4)c3)CCC2=O)c1 (centres undefined),-2.4%,0.4%,1.9%,u,-21.4,u
OCC[C@@H]1C[C@H](O)[C@@H](O)[C@]2(CCc3ccccc3CO2)O1,14.7%,11.6%,10.9%,-10.3%,-1.0,-11.6%
